Here are results for 18 molecules from PubChem BioAssay (NCATS).

Where “and” joins values, the source holds several entries; their conditions need not be identical. Identical values can stand only once. Results filed as inconclusive are left out. Calls of active or inactive are those of the source. Unless noted, calls come from the whole dose curve; as a rule, active = well fitted curve in the direction sought with a large enough effect; inconclusive = small, poorly fitted or top-dose-only effect, or another doubt; inactive = no such curve, though single readings can be large; an effect the other way counts as inactive or inconclusive.

Assay [1] is described as follows: Primary qHTS for inhibitors of nuclear receptor binding SET domain protein 2 (NSD2) in an isogenic RCH-ACV NSD2 p.E1099K mutant (9B) (AID 1645876; note: potency is the fitted concentration of half-maximal effect; nearly all actives have a fitted effect of over 70% in size). (In general: Quantitative high-throughput screening tests each substance at several concentrations.)
Assay [2] in a line: Primary qHTS for inhibitors of nuclear receptor binding SET domain protein 2 (NSD2) in an RCH-ACV wild type WT cells (2C) (AID 1645877). Note: potency is the fitted concentration of half-maximal effect; nearly all actives have a fitted effect of over 70% in size.
Assay [3] has as its target Glutathione peroxidase 1 (Homo sapiens) (UniProt P07203). Nature of the assay: Primary qHTS Assay for Inhibitors of Recombinant Selenoprotein Glutathione Peroxidase 1 (GPX1) (AID 1845191). Note: nearly all actives have a fitted effect of over 65% in size. An outline of the steps: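 Recombinant GPX1 (10 nM final) was preincubated with compound for 30 min at room temperature, then reacted with 1 mM GSH, 0.5 mM CHP, 0.5 mM NADPH and 100 nM glutathione reductase; NADPH fluorescence (340/450 nm) was read at 0 and 15 min.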

Assay [4] is described as follows: qHTS drug screen for cell cycle checkpoint inhibitors in PARPi-resistant BRCA-mutant ovarian cancer cell lines. (AID 1963452; calls by dose curve). As to conditions: PEO1/OlaR viability, CellTiter-Glo luminescence, 96 h, stronger effect = lower value. An outline of the steps: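 PEO1, PEO4 and PEO1/OlaR ovarian cancer cells, 600 per well, exposed 96 h at 37C to a dilution series. Viability read by CellTiter-Glo luminescence, normalized to DMSO and empty wells; activity summarized as Z-AUC.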

Assay [5] is described as follows: AP1 Signaling Pathway (AID 357; active = well fitted curve in either direction with a large enough effect, not every such curve was filed as active;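 note: ME-180 reporter cells stimulated with EGF at its EC50 level; % is set by controls: 0 for no effect and ±100 for the full control effect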). Particulars: ME-180 (cervical carcinoma) AP-1-bla reporter, EGF-induced, beta-lactamase ratio, 5 h; at 38 µM (top of the series). An outline of the steps:
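Read-out was the 460nm/530nm emission ratio (excitation 405nm) after CCF4 loading for 2.5 hours at room temperature. Cells carried an AP-1-driven beta-lactamase reporter, were stimulated with EC50 EGF plus compound for 5 hours, and AC50 values came from titrations.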

A short description of assay [6]: NFAT Signaling Pathway (AID 444; active = well fitted curve in either direction with a large enough effect, not every such curve was filed as active;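 note: carbachol stimulus at about its EC50 of 1 µM final; % is set by controls: 0 for no effect and ±100 for the full control effect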). Particulars: Jurkat NFAT-bla M1, carbachol, beta-lactamase ratio, 5 h; at 38 µM (top of the series). A digest of the protocol: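 Jurkat cells carrying an NFAT-driven β-lactamase reporter and co-transfected muscarinic M1 receptor were treated with compound plus carbachol (1 uM final, an EC50 level) for 5 h at 37 °C. CCF4 loading followed for 1 h at RT; 460/530 nm ratio gave %activity.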

For assay [7], the target named is Cytochrome P450 2C9 (Homo sapiens) (UniProt P11712). Kind of assay: qHTS Assay for Inhibitors and Substrates of Cytochrome P450 2C9 (AID 883). For activity change, negative = inhibition: % is set by controls: 0 for no effect and ±100 for the full control effect. Note: nearly all actives have a fitted effect of over 60% in size. Note: potency is the fitted concentration of half-maximal effect. A digest of the protocol: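 A luminogenic readout tracked human CYP2C9 (10nM) converting deoxyluciferin (100uM, at KM) in 25mM KPO4 during 60 min at 37C with regenerated NADPH. Values normalized to 57uM sulphaphenazole as complete inhibition.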

The target of assay [8] is Cytochrome P450 3A4 (Homo sapiens) (UniProt P08684). Nature of the assay: qHTS Assay for Inhibitors and Substrates of Cytochrome P450 3A4 (AID 884). Note: % is set by controls: 0 for no effect and ±100 for the full control effect; nearly all actives have a fitted effect of over 50% in size. An outline of the steps:
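20 nM human CYP3A4 with 25 uM Luciferin-PPXE (at KM) in 200 mM KPO4, preincubated 10 min with compound; NADPH regeneration started a 60 min RT reaction. Luciferin detected by luminescence, normalized to 57 uM ketoconazole as full inhibition.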

Assay [9] deals with Cytochrome P450 2D6 (Homo sapiens) (UniProt P10635). Kind of assay: qHTS Assay for Inhibitors and Substrates of Cytochrome P450 2D6 (AID 891). Note: nearly all actives have a fitted effect of over 60% in size. Note: potency is the fitted concentration of half-maximal effect. An outline of the steps: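 Human CYP2D6 (5 nM) with 30 uM Luciferin-ME EGE (at Km) in 100 mM KPO4, compound preincubated 10 min, then NADPH regeneration system for 60 min at room temperature. Luciferin read by luminescence; normalized to 1.43 uM quinidine.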

Assay [10] concerns the target Cytochrome P450 2C19 (Homo sapiens) (UniProt P33261). Kind of assay: qHTS Assay for Inhibitors and Substrates of Cytochrome P450 2C19 (AID 899). Note: nearly all actives have a fitted effect of over 60% in size. Note: potency is the fitted concentration of half-maximal effect. An outline of the steps: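 NADPH-dependent conversion of Luciferin-H EGE (10uM, at KM) by 5nM enzyme in 50mM KPO4, 60 min at 37C following 10 min compound preincubation. Stopped with luciferin detection buffer; luminescence read after 20 min.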

Assay [11] can be described thus: qHTS Assay for Identification of Small Molecule Agonists for Thrombopoietin (TPO) Signaling Pathway (AID 917). Note: % is set by controls: 0 for no effect and ±100 for the full control effect. A digest of the protocol:
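Murine Ba/F3 cells expressing human TPO receptor and GPIIb-promoter luciferase, IL-3-starved overnight, given compound plus TPO at 26 pM (EC50). After 24 h at 37 C, 5% CO2, luminescence read.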

Assay [12] addresses Pyruvate kinase PKM (Homo sapiens) (UniProt P14618). Kind of assay: qHTS Assay for Activators of Human Muscle Pyruvate Kinase (AID 954; active = well fitted curve in the direction sought with a large enough effect, not every such curve was filed as active;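 note: 0% = uninhibited enzyme and -100% = no enzyme or full thiadiazolimine inhibition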). A digest of the protocol:
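Purified human PKM2 (0.1 nM) with 0.5 mM PEP (Km) and 0.1 mM ADP in 50 mM imidazole pH 7.2, KCl, MgCl2, 1 h at room temperature; ATP formed read by coupled luciferase luminescence. Normalized to no-enzyme/110 uM thiadiazolimine inhibition; 0.3 nM enzyme column for activation.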

For assay [13], the target named is alpha-glucosidase (Oryza sativa, rice) (UniProt Q653V4). Nature of the assay: Counterscreen for Glucocerebrosidase Inhibitors: qHTS Assay for Rice alpha-Glucosidase at pH 5.0 (AID 997).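 Note: 0% = full activity with enzyme and -100% = basal without enzyme.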 An outline of the steps:
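Rice alpha-glucosidase (4 nM final) with 400 uM 4-methylumbelliferyl-alpha-D-glucopyranoside in citrate buffer pH 5.0, 20 min at room temperature, stopped at pH 10; fluorescence 365/440 nm, compounds 0.7 nM–77 uM, AC50 from Hill fits.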
For orientation: A counterscreen serves to expose hits that act by an unwanted route or on another target.

Assay [14] deals with Cytochrome P450 3A4 (Homo sapiens) (UniProt P08684). Kind of assay: qHTS Assay for Activators of Cytochrome P450 3A4 (AID 885). Note: nearly all actives have a fitted effect of over 65% in size. An outline of the steps: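 Human CYP3A4 (20 nM) with Luciferin-PPXE at 25 uM (its KM) in 200 mM KPO4; 10 min compound preincubation, then NADPH regeneration and 60 min reaction at RT. Luciferin read by luminescence; normalized to 57 uM ketoconazole full inhibition.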

Assay [15] has as its target Muscarinic acetylcholine receptor M1 (Rattus norvegicus) (UniProt P08482). Nature of the assay: qHTS Assay for Antagonists of Acetylcholine Muscarinic M1 Receptor: Measurement of IP-One Response (AID 944). Note: nearly all actives have a fitted effect of over 75% in size. A digest of the protocol:
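CHO cells expressing rat M1 receptor, recovered overnight, were pre-incubated 10 min with compound, then stimulated 30 min with carbachol at EC80 (200 nM) in LiCl-containing buffer, pH 7.4. IP1 accumulation was read by HTRF (620/665 nm).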

In assay [16] the target is Pyruvate kinase (Leishmania mexicana) (UniProt Q27686). Kind of assay: qHTS Validation Assay for Inhibitors of Leishmania Mexicana Pyruvate Kinase (AID 945).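 Note: 0% = DMSO only neutral control wells.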 A digest of the protocol:
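Eight-point qHTS titrations in triplicate, data normalized to DMSO neutral control. Reaction: 0.2 nM LmPYK E451W mutant, 0.5 mM PEP, 0.1 mM ADP, 7 mM MgCl2, pH 7.2, one hour at room temperature; luminescent ATP detection.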

Assay [17] is described as follows: qHTS for Inhibitors of Plasmodium falciparum (CP250) proliferation (AID 504320).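 Note: plate controls were DMSO vehicle for no effect and 0.29 µM artemisinin control for full effect.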 An outline of the steps:
(§1)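 Erythrocytes infected with P. falciparum line (0.3% parasitemia, 2.5% hematocrit final) incubated with compounds 72 h at 37 °C, 5% CO2; SYBR Green lysis buffer added, fluorescence read next day. Normalized to 0.29 uM artemisinin and DMSO.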

A short description of assay [18]: qHTS for Inhibitors of Plasmodium falciparum (GB4) proliferation (AID 504315).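 For activity change, negative = inhibition: 0% = DMSO vehicle and -100% = 0.29 µM artemisinin control.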 Note: nearly all actives have a fitted effect of over 50% in size. Note: potency is the fitted concentration of half-maximal effect. An outline of the steps:
as §1

The nature of assay [19]: qHTS for Inhibitors of Plasmodium falciparum (7G8) proliferation (AID 504316).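 For activity change, negative = inhibition: 0% = DMSO vehicle and -100% = 0.29 µM artemisinin full kill.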 Note: nearly all actives have a fitted effect of over 65% in size. Note: potency is the fitted concentration of half-maximal effect. An outline of the steps: as §1
A short description of assay [20]: qHTS for Inhibitors of Plasmodium falciparum (HB3) proliferation (AID 504318).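 Note: 0% = DMSO vehicle and -100% = artemisinin control; nearly all actives have a fitted effect of over 60% in size.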 A digest of the protocol: as §1

Sequence of Cytochrome P450 3A4 (Homo sapiens) (P08684 whole entry, looked up): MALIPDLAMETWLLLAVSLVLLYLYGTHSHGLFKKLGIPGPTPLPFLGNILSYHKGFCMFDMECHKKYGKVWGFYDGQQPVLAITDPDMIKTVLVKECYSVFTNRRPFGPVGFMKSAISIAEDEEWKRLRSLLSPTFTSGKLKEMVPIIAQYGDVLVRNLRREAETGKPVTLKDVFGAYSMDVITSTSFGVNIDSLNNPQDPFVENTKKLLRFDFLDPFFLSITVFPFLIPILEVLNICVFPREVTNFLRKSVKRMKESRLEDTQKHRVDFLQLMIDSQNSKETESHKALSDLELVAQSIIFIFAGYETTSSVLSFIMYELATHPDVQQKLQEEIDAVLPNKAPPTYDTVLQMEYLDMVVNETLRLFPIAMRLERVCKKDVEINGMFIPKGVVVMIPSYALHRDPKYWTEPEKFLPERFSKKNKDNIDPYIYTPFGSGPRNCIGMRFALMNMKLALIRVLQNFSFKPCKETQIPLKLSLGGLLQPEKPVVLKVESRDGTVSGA
Sequence of Cytochrome P450 2D6 (Homo sapiens) (P10635 whole entry, looked up): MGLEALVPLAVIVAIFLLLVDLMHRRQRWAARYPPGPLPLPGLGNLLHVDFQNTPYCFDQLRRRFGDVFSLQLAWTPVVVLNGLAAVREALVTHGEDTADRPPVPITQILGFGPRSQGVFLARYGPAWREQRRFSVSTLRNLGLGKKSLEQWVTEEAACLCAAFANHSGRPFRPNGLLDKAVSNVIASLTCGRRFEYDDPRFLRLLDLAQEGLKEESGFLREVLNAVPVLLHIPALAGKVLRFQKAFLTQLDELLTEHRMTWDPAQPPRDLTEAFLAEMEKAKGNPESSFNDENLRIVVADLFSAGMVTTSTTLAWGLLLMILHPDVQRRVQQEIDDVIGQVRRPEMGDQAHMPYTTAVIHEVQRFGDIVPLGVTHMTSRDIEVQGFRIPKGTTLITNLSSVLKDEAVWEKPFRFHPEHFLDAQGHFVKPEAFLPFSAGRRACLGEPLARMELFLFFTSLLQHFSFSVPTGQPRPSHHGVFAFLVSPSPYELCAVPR
Sequence of Cytochrome P450 2C9 (Homo sapiens) (P11712 whole entry, looked up): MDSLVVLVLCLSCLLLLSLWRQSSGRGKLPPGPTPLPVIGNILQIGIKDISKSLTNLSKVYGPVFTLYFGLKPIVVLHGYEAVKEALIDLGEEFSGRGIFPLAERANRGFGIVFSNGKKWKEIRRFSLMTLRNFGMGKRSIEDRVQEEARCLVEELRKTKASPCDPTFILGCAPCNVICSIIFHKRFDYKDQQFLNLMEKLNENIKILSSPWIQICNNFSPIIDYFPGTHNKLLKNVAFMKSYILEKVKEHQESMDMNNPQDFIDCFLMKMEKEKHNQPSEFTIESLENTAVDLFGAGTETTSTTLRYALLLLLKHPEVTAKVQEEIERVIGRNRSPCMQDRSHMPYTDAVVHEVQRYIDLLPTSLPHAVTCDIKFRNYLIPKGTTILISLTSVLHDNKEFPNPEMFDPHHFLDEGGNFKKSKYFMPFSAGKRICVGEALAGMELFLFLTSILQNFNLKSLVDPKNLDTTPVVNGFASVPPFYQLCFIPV
Sequence of Cytochrome P450 2C19 (Homo sapiens) (P33261 whole entry, looked up): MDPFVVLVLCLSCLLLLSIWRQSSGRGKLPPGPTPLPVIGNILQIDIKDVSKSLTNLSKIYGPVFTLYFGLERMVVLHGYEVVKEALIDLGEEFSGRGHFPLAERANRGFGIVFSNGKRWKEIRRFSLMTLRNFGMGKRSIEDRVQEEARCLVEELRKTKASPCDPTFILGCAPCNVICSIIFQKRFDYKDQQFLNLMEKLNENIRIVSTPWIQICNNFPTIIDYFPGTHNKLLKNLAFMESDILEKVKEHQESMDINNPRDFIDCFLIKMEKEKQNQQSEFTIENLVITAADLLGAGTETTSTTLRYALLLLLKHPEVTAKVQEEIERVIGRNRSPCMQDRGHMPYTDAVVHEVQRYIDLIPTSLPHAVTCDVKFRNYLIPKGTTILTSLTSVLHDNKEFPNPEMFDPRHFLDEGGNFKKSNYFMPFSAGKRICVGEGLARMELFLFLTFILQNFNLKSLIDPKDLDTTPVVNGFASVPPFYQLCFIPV
Sequence of Pyruvate kinase PKM (Homo sapiens) (P14618 whole entry, looked up): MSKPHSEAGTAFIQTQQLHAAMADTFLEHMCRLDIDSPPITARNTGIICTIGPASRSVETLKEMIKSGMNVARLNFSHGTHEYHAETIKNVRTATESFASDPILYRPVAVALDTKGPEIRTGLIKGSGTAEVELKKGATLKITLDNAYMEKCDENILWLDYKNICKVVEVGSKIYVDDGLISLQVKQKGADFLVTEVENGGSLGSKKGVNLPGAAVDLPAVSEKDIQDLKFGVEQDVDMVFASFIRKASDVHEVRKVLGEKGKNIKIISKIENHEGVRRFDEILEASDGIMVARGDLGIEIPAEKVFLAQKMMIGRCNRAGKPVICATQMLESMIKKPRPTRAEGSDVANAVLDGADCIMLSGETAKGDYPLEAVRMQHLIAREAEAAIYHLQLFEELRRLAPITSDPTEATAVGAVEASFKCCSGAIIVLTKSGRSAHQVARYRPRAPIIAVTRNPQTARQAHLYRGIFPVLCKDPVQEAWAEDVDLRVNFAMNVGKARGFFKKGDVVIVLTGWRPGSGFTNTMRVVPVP
Sequence of Glutathione peroxidase 1 (Homo sapiens) (P07203 whole entry, looked up): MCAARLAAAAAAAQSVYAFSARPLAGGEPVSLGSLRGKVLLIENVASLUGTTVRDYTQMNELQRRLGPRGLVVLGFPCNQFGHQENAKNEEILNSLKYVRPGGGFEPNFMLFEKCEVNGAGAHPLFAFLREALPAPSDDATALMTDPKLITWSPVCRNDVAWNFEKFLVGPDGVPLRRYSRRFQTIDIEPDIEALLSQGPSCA
Sequence of Pyruvate kinase (Leishmania mexicana) (Q27686 2-499 E452W): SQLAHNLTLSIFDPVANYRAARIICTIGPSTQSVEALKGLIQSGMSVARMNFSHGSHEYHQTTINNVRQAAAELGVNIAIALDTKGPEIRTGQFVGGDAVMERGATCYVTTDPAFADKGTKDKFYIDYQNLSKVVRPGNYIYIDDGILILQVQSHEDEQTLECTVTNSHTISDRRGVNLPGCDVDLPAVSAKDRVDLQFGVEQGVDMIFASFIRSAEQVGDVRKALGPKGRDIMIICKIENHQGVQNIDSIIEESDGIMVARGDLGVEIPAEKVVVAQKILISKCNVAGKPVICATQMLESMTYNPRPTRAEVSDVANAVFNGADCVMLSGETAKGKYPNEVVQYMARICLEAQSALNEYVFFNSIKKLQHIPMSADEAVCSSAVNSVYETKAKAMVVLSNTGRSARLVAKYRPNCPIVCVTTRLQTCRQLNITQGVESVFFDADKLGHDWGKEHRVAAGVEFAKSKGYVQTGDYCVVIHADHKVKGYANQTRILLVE
Sequence of Muscarinic acetylcholine receptor M1 (Rattus norvegicus) (P08482 whole entry, looked up): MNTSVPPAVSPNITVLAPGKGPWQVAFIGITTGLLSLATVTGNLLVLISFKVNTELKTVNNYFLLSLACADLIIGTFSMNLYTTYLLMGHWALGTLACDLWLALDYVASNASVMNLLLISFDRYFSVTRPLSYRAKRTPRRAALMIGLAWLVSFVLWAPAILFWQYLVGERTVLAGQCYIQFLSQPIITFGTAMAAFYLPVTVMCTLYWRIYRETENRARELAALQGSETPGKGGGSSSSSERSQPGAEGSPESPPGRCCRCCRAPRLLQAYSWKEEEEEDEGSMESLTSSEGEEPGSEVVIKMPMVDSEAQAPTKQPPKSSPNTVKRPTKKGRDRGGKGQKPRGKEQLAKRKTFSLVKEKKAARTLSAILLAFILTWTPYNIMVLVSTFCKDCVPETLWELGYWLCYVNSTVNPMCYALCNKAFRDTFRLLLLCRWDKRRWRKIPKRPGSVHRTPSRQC

With `C[C@@H](Nc1cc(F)cc(F)c1)c1cc(C(=O)N(C)C)cc2c(=O)cc(N3CCOCC3)oc12`, the Potency in [1] is 259 nM (active) and 235 nM (active); in [2], 411 nM (active) and 1.18 µM (active). For the same molecule, in assay [3], the Potency result was “inactive”. Besides, the values for the Z-AUC in assay [4], in [4] (measured here: PEO1 parental Z-AUC) and in [4] (measured here: PEO4 Z-AUC) were -0.864 (inactive), -0.746 and -0.41, respectively.

As for `COc1ccc2[nH]c(I)c(CCNC(C)=O)c2c1`, the activity change, negative = inhibition is -7.67% (inactive) in assay [5] and -1.64% (inactive) in assay [6].

Consider `CSc1nc(N)c2ncn([C@H]3O[C@H](COP(=O)(O)OP(=O)(O)OP(=O)(O)O)[C@@H](O)[C@@H]3O)c2n1`, for which the Potency result in [7], in assay [8], in [9] and in [10] was “inactive” each time.

`N[C@@H](Cn1cc(I)c(=O)n(Cc2ccc(C(=O)O)cc2)c1=O)C(=O)O`: the Potency in assay [9] is 2.51 µM (active).

For `CN1CCN2c3ccccc3Cc3ccccc3[C@@H]2C1`, the Potency result in assay [8] and in [11] was “inactive” throughout. Further, the molecule was called inactive in assay [12] and in assay [13].

`CN1Cc2c(C(=O)OC(C)(C)C)ncn2-c2ccsc2C1=O`: the Potency in assay [7] was 5.01 µM (active); in assay [10] it was 1.26 µM (active).

For `COC(=O)c1c(-c2cc(OC)c(OC)c(OC)c2)c2ccnc(OCc3ncccn3)c2c(=O)n1Cc1ccnc(C)c1`, the activity change, negative = inhibition in assay [5] was -4.4% (inactive); in [6] it was 4.39% (inactive). Besides, the Potency entry in assay [14], in assay [11], in [15] and in assay [16] was “inactive” throughout. The molecule was called inactive in assay [12] and in assay [13].

As for `COc1cc(O)c2c(=O)c(O)c(-c3ccc(O)c(O)c3)oc2c1`, the Potency result in assay [14] and in assay [3] was “inactive” each time. In addition, the values for the Potency in [1] and in assay [2] were 10.3 µM (active) and 14.6 µM (active), respectively.

For `CCOC(=O)C1=NO[C@@]2(C=C(Br)C(=O)[C@H]3O[C@H]32)C1`, the Potency entry in assay [17] was “inactive”.

On to `CCCCc1cc2c(cn1)C(=O)C(C)(OC(C)=O)C(=O)C2` (centres undefined), for which the Potency is 1.69 µM (active) in [18]; 2.13 µM (active) and 1.69 µM (active) in [19]. Besides, the Potency result in assay [17] is “inactive”.

With `C=CCC12OC3(OC)CC1[C@H](C)[C@@H](c1ccccc1)C2[C@@]3(C)O` (some centres undefined), the Potency entry in assay [18], in assay [19] and in assay [20] was “inactive” throughout.

Take `C[C@@H]1CC[C@H]2C(=O)O[C@@H](COc3ccc(C(C)(C)C)cc3)CN2[C@H]1c1ccc(Br)cc1`: the Potency entry in assay [18] is “inactive”.

In the case of `CCN1C(=NCc2ccccc2)N[C@@H](c2ccccc2)[C@H](C(=O)OC)[C@H]1C`, the Potency result in assay [18], in assay [19], in [20] and in assay [17] was “inactive” in each case.

In the case of `C=CCN1c2ccccc2[C@]23C[C@@H](C(=O)OC)N(C(=O)c4cccs4)C2=NC(C(=O)OC)=C(C(=O)OC)[C@H]13`, the Potency result in [18], in assay [19], in assay [20] and in [17] was “inactive” each time.

`CC12C=C(C=CCCc3ccco3)C(C)(C1)C(CCc1ccco1)CC2=O` (centres undefined): the Potency result in assay [18] and in assay [19] was “inactive” in each case.

Turning to `COC(=O)C1=C2C=C(C)CC(C)N2C(=O)NC1c1ccccc1` (centres undefined), the Potency result in assay [18] and in [19] was “inactive” each time.

`COC(=O)C12C[C@H](C)C3C(C)C(c4ccccc4C31)N2C(=O)C(F)(F)F` (some centres undefined): the Potency result in assay [18], in [19], in [20] and in assay [17] was “inactive” in each case.

For the molecule `CCN1C(=O)N[C@@H](c2ccccc2)[C@@H](C(=O)OC)[C@H]1C`, the Potency result in assay [18], in [19], in assay [20] and in [17] was “inactive” each time.
